Data taken from PubChem BioAssay (EPA / NIEHS).
Values joined by “and” are separate entries in the source; they are usually repeats but may differ in a detail not shown here. Equal entries are not always repeated. Some structures have more than one record in an assay (separate samples or runs), and their calls can disagree. Active and inactive are the calls of the source. Rule for the calls: active = hit-call score of the fitted dose curve at least 0.9, where 1 is the maximum; inactive = score below 0.9.

Tested on: not listed separately
Assay: ATG_CRE_CIS: Attagene CIS-FACTORIAL HepG2 Assay for human cAMP Responsive Element (CRE) binding protein 3 (AID 2282926)
Details: HepG2 CRE cis-reporter, Attagene multiplexed mRNA; actives raise or lower the signal
In short: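 HepG2 cells transiently transfected with a multiplexed reporter library (CRE-driven unit among them) were dosed for 24 h. Reporter mRNA was quantified by RT-PCR, fluorescent labelling, HpaI digestion and capillary electrophoresis, with bidirectional fitting against DMSO baseline.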

SMILES	AC50	outcome
COc1ccc(O)c(C(C)(C)C)c1	100 µM (active)	–
CC1=C2C[C@H]3[C@@H](CC=C4C[C@@H](O)CC[C@@]43C)[C@@H]2CC[C@]12O[C@@H]1C[C@H](C)CN[C@H]1[C@H]2C	–	inactive
O=C(N[C@H]1CN2CCC1CC2)c1cc2ccoc2cn1	–	inactive
NS(=O)(=O)C(F)(F)C(F)(F)C(F)(F)C(F)(F)C(F)(F)C(F)(F)C(F)(F)C(F)(F)F	44.3 µM (active) and 40.2 µM (active) and 32.2 µM (active)	–
Oc1ccc(C(c2ccc(O)cc2)(C(F)(F)F)C(F)(F)F)cc1	11.1 µM (active) and 18.5 µM (active)	inactive
ClC(Cl)=C(c1ccc(Cl)cc1)c1ccc(Cl)cc1	167 µM (active)	inactive
C[C@]12CCC(=O)C=C1CC[C@@H]1[C@@H]2CC[C@@]2(C)[C@H]1CC[C@]2(C)O	–	inactive
CCCN(CCC)N=O	–	inactive
CC(C)(c1ccccc1)c1ccc(O)cc1	33.4 µM (active) and 38.9 µM (active)	inactive
Cc1cc2c3c(c1)C(c1ccccc1)=N[C@@H](NC(=O)c1ccncc1)C(=O)N3CC2	100 µM (active)	–
CC(C)(O)C(=O)Nc1ccc([N+](=O)[O-])c(C(F)(F)F)c1	51 µM (active)	inactive
CCCCCCOC(=O)c1ccccc1C(=O)OCCCCCC	–	inactive
N#Cc1ccc(N(CC(N)=O)CC(F)(F)F)cc1C(F)(F)F	–	inactive
Clc1ccc(Cl)cc1	–	inactive
Clc1ccc(C(c2ccccc2Cl)C(Cl)(Cl)Cl)cc1 (centres undefined)	–	inactive
c1cc2ccc3cccc4ccc(c1)c2c34	–	inactive

Target: CCAAT/enhancer-binding protein beta (Homo sapiens) (UniProt P17676)
Sequence (P17676 whole entry, looked up): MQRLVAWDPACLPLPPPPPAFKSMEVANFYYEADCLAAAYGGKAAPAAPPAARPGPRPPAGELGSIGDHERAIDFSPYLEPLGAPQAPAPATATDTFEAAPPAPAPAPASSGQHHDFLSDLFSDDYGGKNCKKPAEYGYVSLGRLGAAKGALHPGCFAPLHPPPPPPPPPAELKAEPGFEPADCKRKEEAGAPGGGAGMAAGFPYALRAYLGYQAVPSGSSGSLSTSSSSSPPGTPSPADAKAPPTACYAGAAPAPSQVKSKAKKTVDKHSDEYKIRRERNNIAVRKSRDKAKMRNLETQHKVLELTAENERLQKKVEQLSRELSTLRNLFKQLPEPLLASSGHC
Assay: ATG_C_EBP_CIS: Attagene CIS-FACTORIAL HepG2 Assay for human CCAAT/Enhancer Binding Protein (C/EBP) beta (AID 2282927)
Details: HepG2 Attagene cis-factorial transcription factor reporter; actives raise or lower the signal
In short: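 HepG2 transiently transfected with multiplexed reporter units under cis-regulatory promoters reporting endogenous C/EBPb activity. After 24 h exposure, reporter mRNA assayed by RT-PCR, fluorescent labelling, HpaI digestion and capillary electrophoresis; bidirectional fitting versus DMSO.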

SMILES	outcome	AC50
C[C@]12CCC(=O)C=C1CC[C@@H]1[C@@H]2CC[C@]2(C)C(=O)CC[C@@H]12	inactive	–
O=S(=O)(O)C(F)(F)C(F)(F)C(F)(F)C(F)(F)C(F)(F)C(F)(F)F	inactive	–
CCOP(=S)(OCC)SCSC(C)(C)C	inactive	–
O=C(NC(=O)c1cc(F)c(F)cc1Cl)Nc1cc(F)ccc1N1CCC(C(=O)O)CC1	inactive	–
CC(c1ccc(O)cc1)(c1ccc(O)cc1)c1ccc(O)cc1	inactive	–
ClC1=C(Cl)[C@]2(Cl)[C@@H]3[C@@H](Cl)[C@H]4O[C@H]4[C@@H]3C1(Cl)C2(Cl)Cl	inactive	–
Cc1ccccc1[N+](=O)[O-]	inactive	–
ClC1=C(Cl)[C@]2(Cl)[C@@H]3[C@H]4C[C@H]([C@@H]5O[C@H]45)[C@@H]3[C@@]1(Cl)C2(Cl)Cl	inactive	–
Oc1c(Cl)c(Cl)c(Cl)c(Cl)c1Cl	inactive	13.7 µM (active)
CCCCCCCCCc1ccc(O)cc1	inactive	–
O=S(=O)(O)C(F)(F)C(F)(F)C(F)(F)C(F)(F)F	inactive	–
Cc1cc(-c2ccc(N)c(C)c2)ccc1N	inactive	–
CC#Cc1cc(C)nc(Nc2ccccc2)n1	inactive	–
O=C(O)C(F)(F)C(F)(F)C(F)(F)C(F)(F)C(F)(F)C(F)(F)C(F)(F)C(F)(F)F	inactive	–
O=C(O)C(F)(F)C(F)(F)C(F)(F)C(F)(F)C(F)(F)C(F)(F)C(F)(F)C(F)(F)C(F)(F)F	inactive	–
CCCCCCCCCC[N+](C)(C)CCCCCCCCCC	inactive	–
CCC(=O)O[C@H]1CC[C@H]2[C@@H]3CCC4=CC(=O)CC[C@]4(C)[C@H]3CC[C@]12C	inactive	–

SMILES	outcome	AC50
COc1ccc(O)c(C(C)(C)C)c1	–	100 µM (active)
CC1=C2C[C@H]3[C@@H](CC=C4C[C@@H](O)CC[C@@]43C)[C@@H]2CC[C@]12O[C@@H]1C[C@H](C)CN[C@H]1[C@H]2C	–	13.9 µM (active)
O=C(N[C@H]1CN2CCC1CC2)c1cc2ccoc2cn1	inactive	–
NS(=O)(=O)C(F)(F)C(F)(F)C(F)(F)C(F)(F)C(F)(F)C(F)(F)C(F)(F)C(F)(F)F	inactive	36.3 µM (active) and 24.3 µM (active)
Oc1ccc(C(c2ccc(O)cc2)(C(F)(F)F)C(F)(F)F)cc1	inactive	–
ClC(Cl)=C(c1ccc(Cl)cc1)c1ccc(Cl)cc1	inactive	166 µM (active)
C[C@]12CCC(=O)C=C1CC[C@@H]1[C@@H]2CC[C@@]2(C)[C@H]1CC[C@]2(C)O	inactive	–
CCCN(CCC)N=O	inactive	–
CC(C)(c1ccccc1)c1ccc(O)cc1	inactive	46.6 µM (active)
Cc1cc2c3c(c1)C(c1ccccc1)=N[C@@H](NC(=O)c1ccncc1)C(=O)N3CC2	inactive	–
CC(C)(O)C(=O)Nc1ccc([N+](=O)[O-])c(C(F)(F)F)c1	inactive	57.1 µM (active)
CCCCCCOC(=O)c1ccccc1C(=O)OCCCCCC	inactive	–
N#Cc1ccc(N(CC(N)=O)CC(F)(F)F)cc1C(F)(F)F	inactive	–
Clc1ccc(Cl)cc1	inactive	–
Clc1ccc(C(c2ccccc2Cl)C(Cl)(Cl)Cl)cc1 (centres undefined)	inactive	131 µM (active)
c1cc2ccc3cccc4ccc(c1)c2c34	inactive	–
